Compound activity: PubChem BioAssay, several laboratories
Shown are actives, neighbours in structure and some others; about 2.3% of the full set was active somewhere.
Mcl-1 Bim block: inhibitors of Bim-Mcl-1 interaction, human; AID 1009; Bead-based flow cytometry, Bim peptide-Mcl-1 binding; hit rate 0.1% among 190,000; Q07820; inhibition, % at 10 µM; in the data active = inhibition above about 40%;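 note: 0% = no compound tracer wells and 100% = peptide blocker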
Mcl1 Bid PPI: disrupts binding of human Mcl-1 to Bid peptide | Q07820 | TR-FRET Mcl-1/Bid-Dy647 peptide binding, 1536-well | inhibition, % at 21.7 µM | hit rate 0.97% among 220,000 | AID 1021;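 active = compounds that cut the binding signal by more than half at the single screening dose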;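 note: His-tagged Mcl-1 with europium anti-His antibody binding Bid BH3 peptide; 0% = Mcl-1 plus peptide wells and 100% = peptide-only wells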
BCLXL inh: inhibitors of human Bcl-xL; GST-Bcl-xL / FITC-Bim BH3 peptide fluorescence polarization; inhibition, % at 10.9 µM; hit rate 0.7% among 320,000; AID 2129;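 active = inhibition above the mean of all tested compounds plus 3 SD, cutoff set per campaign, cut at about 30% in these data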;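 note: 0% = DMSO wells and 100% = unlabeled Bim-BH3 peptide competitor; inhibitors lower millipolarization by displacing the labeled peptide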
Target sequence (Q07817 whole entry, looked up): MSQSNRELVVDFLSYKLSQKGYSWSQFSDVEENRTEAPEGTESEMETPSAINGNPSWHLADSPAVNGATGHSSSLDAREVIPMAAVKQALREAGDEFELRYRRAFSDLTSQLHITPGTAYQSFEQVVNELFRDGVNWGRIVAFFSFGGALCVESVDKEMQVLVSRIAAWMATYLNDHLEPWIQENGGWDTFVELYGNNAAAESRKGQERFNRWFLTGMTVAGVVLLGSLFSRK
MCL1-BIM inh: MCL1-BIM-BH3 interaction inhibition (human); Q07820; GST-MCL1 / FITC-Bim-BH3 fluorescence polarization; inhibition, % at 10.9 µM; hit rate 0.68% among 320,000; AID 2057;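 active = inhibition above the mean inhibition of all tested compounds plus 3 SD, set per campaign, cut at about 40% in these data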;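 note: 0% = DMSO wells and 100% = unlabeled Bim-BH3 peptide control; higher means more loss of mP so more displacement of Bim peptide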
GLD-1 TGE inh: GLD-1-TGE RNA interaction inhibition (C. elegans) | AID 2280 | hit rate 0.44% among 320,000 | inhibition, % at 5.96 µM | purified GLD-1 + fluorescein TGE RNA, fluorescence polarization | Q17339;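 active = percent inhibition above a per-plate cutoff, the plate mean of test compounds plus 3 SD, cut at about 30% in these data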;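 note: 0% = DMSO wells with GLD-1 and probe and 100% = wells lacking GLD-1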
Target sequence (Q17339 whole entry, looked up): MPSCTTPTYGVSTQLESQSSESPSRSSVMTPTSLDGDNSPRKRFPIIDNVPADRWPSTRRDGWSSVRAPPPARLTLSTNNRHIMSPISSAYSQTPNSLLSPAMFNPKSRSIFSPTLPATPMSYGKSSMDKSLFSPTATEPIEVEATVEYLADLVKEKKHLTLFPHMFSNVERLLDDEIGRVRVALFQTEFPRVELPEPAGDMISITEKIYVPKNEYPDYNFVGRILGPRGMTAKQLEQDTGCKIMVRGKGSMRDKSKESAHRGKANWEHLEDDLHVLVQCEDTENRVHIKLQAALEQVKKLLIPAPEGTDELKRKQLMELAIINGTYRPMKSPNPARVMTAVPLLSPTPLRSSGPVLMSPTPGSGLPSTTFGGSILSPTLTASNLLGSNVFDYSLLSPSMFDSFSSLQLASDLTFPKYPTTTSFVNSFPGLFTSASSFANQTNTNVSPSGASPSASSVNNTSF
Mcl1-Noxa inh: Mcl-1/Noxa interaction inhibition; inhibition, % at 21.7 µM; hit rate 1.5% among 220,000; TR-FRET Mcl-1/Noxa peptide binding, 2 h; AID 1022;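 active = compounds that cut the protein-peptide binding signal by more than 50% relative to plate controls in a single-dose test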;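 note: His-tagged Mcl-1 with rhodamine Noxa BH3 peptide and terbium anti-His antibody; 0% = Mcl-1 plus Noxa peptide wells and 100% = peptide-only wells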
Active calls of the source: *; . = no result given.

SMILES	Mcl-1 Bim block	Mcl1 Bid PPI	BCLXL inh	MCL1-BIM inh	GLD-1 TGE inh	Mcl1-Noxa inh
O=C(NN1C(=O)/C(=C/c2cc([N+](=O)[O-])ccc2O)SC1=S)c1ccccc1O	.	.	4.6	55.2*	-6.7	.
COc1ccc2nc(SCC(=O)Nc3ccc(S(=O)(=O)N4CCCC4)cc3)c(C#N)cc2c1	0.0	-29.7	-14.4	-16.5	-44.8	-240.1
CCCCn1c(N)c(N(CC(C)C)C(=O)CCS(=O)(=O)c2ccc(C)cc2)c(=O)[nH]c1=O	.	.	0.0	-6.4	1.4	.
Cn1c(=O)c(C(=O)CSc2nnc(Nc3ccccc3)s2)c(N)n(Cc2ccccc2)c1=O	-4.0	16.7	-2.4	-10.2	2.5	70.3*
CC1C2(C)OC(=N)C(C#N)(C(C)O2)C1(C#N)C#N (stereo not drawn)	.	-50.8	51.6*	48.4*	24.6	19.1
COc1cccc(OC)c1OCc1cc(C2C3CCCC=C3C(C#N)=C(N)C2(C#N)C#N)c(C)cc1C (stereo not drawn)	0.0	-26.0	11.3	0.7	20.5	0.7
CCOc1ccccc1NC(=S)N(Cc1cc2ccc(C)cc2[nH]c1=O)CC1CCCN1CC (stereo not drawn)	-3.0	-21.6	2.3	2.7	-0.7	6.8
C[C@H]1CN([C@@H](C)CO)C(=O)c2cc(NC(=O)c3ccncc3)ccc2O[C@H]1CN(C)Cc1ccc(C(=O)O)cc1	.	.	.	.	7.3	.
Cc1ccccc1C(=O)Nc1ccnn1C1CCN(C2CCSCC2)CC1	.	.	35.7*	35.6	11.5	.
C=CCN(c1ccccc1)S(=O)(=O)c1ccc(Cl)c(C(=O)OCC(=O)c2[nH]c(C)c(C(C)=O)c2C)c1	-3.0	-16.6	-1.0	-2.9	-2.8	27.2
CCOc1ccccc1C1c2cc3c(cc2OC(C)(N2CCCC2)C1C)OCO3 (stereo not drawn)	.	.	-4.7	-5.2	-7.2	.
CCC(CO)NCC#Cc1ccccc1 (stereo not drawn)	-1.0	-36.5	5.1	6.8	6.8	16.3
O=C(O)c1cc(N=Nc2c(O)[nH]c3ccc([N+](=O)[O-])cc23)ccc1Cl	.	.	14.1	9.9	6.3	.
COc1cc(/C=C2\SC(=S)N(CC(=O)Nc3ccc(O)cc3)C2=O)cc(OC)c1OC	0.0	-16.9	.	.	.	77.3*
Cc1csc(CCc2nc(C)cs2)n1	-5.0	100.5*	7.6	7.4	8.1	-9.8
O=C1CSC(c2ccncc2)N1Cc1ccccc1 (stereo not drawn)	0.0	92.8*	10.4	4.2	5.2	22.2
C=CCn1c(SCC(=O)Nc2ccc(-c3nc4ccc(C)cc4s3)cc2)nnc1-c1ccncc1	-11.0	-20.1	2.5	7.2	-5.1	63.4*
COc1ccc(CN2C(=NC(=O)C3CCCCC3)SC3CS(=O)(=O)CC32)cc1 (stereo not drawn)	.	.	2.6	4.3	6.3	.
C[C@@H](NC(=O)[C@@H]1Cc2ccccc2CN1)C(=O)Nc1ccc2c(c1)OCCO2	.	.	4.4	4.4	0.5	.
COc1ccc(S(N)(=O)=O)cc1C(=O)OCCCC(=O)c1ccccc1	.	.	-0.6	3.2	-1.4	.
CCOc1ccc(C2C(C(=O)/C=C/c3ccco3)=C(O)C(=O)N2CCN2CCOCC2)cc1OC (stereo not drawn)	2.0	-30.3	33.8*	23.4	11.6	11.1
COc1cc(/C=C2\SC(=S)N(CC(=O)NC3=NCCS3)C2=O)cc(OC)c1OC	0.0	0.5	5.6	14.7	4.6	11.6
O=C1CC(N2CCN(S(=O)(=O)c3ccccc3)CC2)C(=O)N1c1ccccc1 (stereo not drawn)	.	-8.2	-1.6	-4.5	3.7	92.1*
O=C(COC(=O)c1ccccc1Oc1ccccc1)NCc1ccco1	-3.0	-26.2	2.8	9.2	0.3	52.1*
CCOc1cccc(/C=C2/NC(=O)N(CC(=O)Nc3cccc(C)c3)C2=O)c1O	1.0	-2.5	1.0	-6.5	10.3	0.9
SMILES	Mcl-1 Bim block	Mcl1 Bid PPI	BCLXL inh	MCL1-BIM inh	GLD-1 TGE inh	Mcl1-Noxa inh
CC1CCCN(S(=O)(=O)c2cc3c4c(c2)CCN4C(=O)CC3)C1 (stereo not drawn)	.	.	-1.8	-1.9	1.8	.
C/C(=N\O)c1ccc2c(c1)OCCO2	0.0	-23.3	5.6	1.0	-0.6	0.1
N#Cc1ccc(C(=O)N(Cc2ccco2)c2c(N)n(Cc3ccccc3)c(=O)[nH]c2=O)cc1	.	.	0.6	2.1	-0.1	.
COc1ccc(/C=N/NC(=O)c2nn(-c3ccc(Cl)cc3)c(=O)c3c(N)scc23)cc1	0.0	-17.1	22.1	32.6	10.8	57.2*
Cc1ccc2c(c1)[C@H]1[C@H](CO2)[C@H](c2ccccc2)[C@]2(C)C(=O)N(Cc3ccc(F)cc3)CC(=O)N12	.	.	.	.	52.1*	.
CCCSc1nc(C)nc2c1c(=O)n(C)c(=O)n2C	-1.0	88.0*	.	.	.	-4.2
O=C(CNC(=S)N(CCCN1CCOCC1)Cc1cccs1)NC1CCCCC1	0.0	-35.4	5.0	-0.5	4.7	5.1
O=C(COC(=O)Cn1cnc2ccccc21)Nc1ccc2c(c1)C(=O)c1ccccc1C2=O	0.0	64.9*	16.1	17.5	6.0	83.6*
O=C1/C(=C\c2ccco2)SC(=S)N1c1ccc(O)cc1	-5.0	-11.4	14.4	26.7	4.5	4.4
O=C(Cn1ncn2c(cc3ccccc32)c1=O)NCc1ccco1	-5.0	-12.6	2.1	8.3	1.8	68.9*
C=CCN(CC=C)C(=S)NC(=O)Cc1cccc2ccccc12	0.0	-50.1	11.0	12.2	-9.6	61.5*
COc1cccc2cc(C(=O)NNC(=O)c3ccc(Br)cc3)c(=O)oc12	1.0	28.0	-3.9	2.1	6.2	63.5*
COc1cc(/C=N/Nc2ccc(C(=O)O)cc2)ccc1O	2.0	-51.0	10.6	12.9	9.4	63.4*
C=CCOC(=O)C1=C[C@@H](c2coc3ccccc3c2=O)C[C@@H](OCCCCO)O1	.	.	15.8	9.0	4.7	.
COc1cc(/C=N/Nc2ccc(C(=O)O)cc2)cc(OC)c1OC	.	-107.3	9.3	-1.3	-2.0	1.0
CC(=O)Nc1ccc(/C=N/NC(=S)NC(C)C)cc1	-1.0	5.6	6.5	12.6	6.8	52.5*
COCCC(=O)N1CCC(n2nccc2NC(=O)c2ccccc2C)CC1	.	.	6.5	5.9	4.2	.
N#Cc1c(N2CCN(c3ccc(F)cc3)CC2)nc(N)c2c(N)nc3c(c12)CC(=O)N3C1CC1	4.0	-6.2	.	.	.	54.6*
CCN(c1ccccc1)S(=O)(=O)c1ccc2[nH]cc(C(=O)N3CCOCC3)c(=O)c2c1	0.0	57.4*	4.3	4.1	-5.7	-1.3
CSCC[C@H](N)C(=O)NC[C@H]1CC[C@H](C(=O)N[C@@H](Cc2ccccc2)C(=O)O)CC1	.	.	5.0	3.1	-0.4	.
CC(C)C(=O)NC(=S)Nc1sc2c(c1C(N)=O)CCCC2	0.0	-80.4	14.1	22.4	6.6	64.3*
CCCCN(CCCC)CCNC(=O)c1cn(CC)c2ccc(S(=O)(=O)N3CCCC3)cc2c1=O	.	.	1.7	1.6	1.0	.
NCCCC[C@H](NC(=O)C1CCNCC1)c1nnc(CN)o1	0.0	90.2*	11.7	5.9	-3.1	35.0
CCn1c(SCC(=O)Nc2ccc(-c3nc4ccc(C)cc4s3)cc2)nnc1-c1ccccc1	-5.0	65.8*	3.2	-0.9	-1.7	65.7*
